Reference: the supplement of paper PMC7156485
Where a name gives a salt, the structure may show the parent alone. ± gives the standard deviation of the averaged measurements.

Experiments:
Settings in all cases: concentration: 10 µM; 24 h
HCC1569 [1] = experiment: cell number relative to DMSO (% of DMSO); higher = more cells (less growth inhibition / toxicity)
Method in brief: (§1)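 H1.0 nuclear intensity or cell number is stated as percent of the plate control, based on the median of replicates, and HCC1569 values were smoothed for positional effects. These came from HCC1569 and TDF cells treated with compounds at 10 µM for 24 h at 37 °C in triplicate, then fixed in 3.7% formaldehyde and stained with a rabbit anti-H1.0 antibody, an AlexaFluor 647 secondary and DAPI.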

TDF [2] = experiment: as above
Method in brief: as §1

TDF [3] = experiment: H1.0 immunofluorescence intensity relative to DMSO (% of DMSO); higher = stronger H1.0 induction, active = 120 or more
Method in brief: as §1

HCC1569 [4] = experiment: H1.0 immunofluorescence intensity relative to DMSO (% of DMSO); higher = stronger H1.0 induction, active = 140 or more
Method in brief: as §1
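For H1.0 immunofluorescence intensity relative to DMSO in this document: TDF is a line of transformed human dermal fibroblasts of mesenchymal origin.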
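For cell number relative to DMSO in this document: TDF denotes transformed human dermal fibroblasts of mesenchymal origin.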

**Q.** How did the cell number (HCC1569 [1]) turn out when CC(NC(C)(C)C)C(=O)c1cccc(Cl)c1 (centres undefined) [Amfebutamone] was run?
**A.** 96.8

**Q.** And the cell number (TDF [2])?
**A.** 108

**Q.** And the H1.0 immunofluorescence intensity (TDF [3])?
**A.** 97.2 (inactive)

**Q.** And the H1.0 immunofluorescence intensity (HCC1569 [4])?
**A.** 116 (inactive)

**Q.** For CC(=O)OC1CC2CCC3C(CCC4(C)C3CC([N+]3(C)CCCCC3)C4OC(C)=O)C2(C)CC1[N+]1(C)CCCCC1.[Br-].[Br-] (centres undefined) [Pancuronium bromide], which cell number (HCC1569 [1]) is on record?
**A.** 103

**Q.** And the cell number (TDF [2])?
**A.** 96.9

**Q.** And the H1.0 immunofluorescence intensity (TDF [3])?
**A.** 98.8 (inactive)

**Q.** What about the H1.0 immunofluorescence intensity (HCC1569 [4]) of the same compound?
**A.** 99.5 (inactive)

**Q.** With CCCn1c(C)c(C(=O)c2cccc3ccccc23)c2ccccc21 as the compound, how does the cell number (HCC1569 [1]) read?
**A.** 99.3

**Q.** And the cell number (TDF [2])?
**A.** 88.2

**Q.** What about the H1.0 immunofluorescence intensity (TDF [3]) of the same compound?
**A.** 96.2 (inactive)

**Q.** And the H1.0 immunofluorescence intensity (HCC1569 [4])?
**A.** 100 (inactive)

**Q.** Which cell number (HCC1569 [1]) does the source give for CCn1cnc2c(Nc3cccc(Cl)c3)nc(NC3CCCCC3N)nc21.Cl (centres undefined) here?
**A.** 53

**Q.** What about the cell number (TDF [2]) of the same compound?
**A.** 21.5

**Q.** What about the H1.0 immunofluorescence intensity (TDF [3]) of the same compound?
**A.** 132 (active)

**Q.** And the H1.0 immunofluorescence intensity (HCC1569 [4])?
**A.** 101 (inactive)

**Q.** How did the cell number (HCC1569 [1]) turn out when CC1(C)CCCC(C)(C)N1[O] was run?
**A.** 99.1

**Q.** What about the cell number (TDF [2]) of the same compound?
**A.** 96.8

**Q.** What about the H1.0 immunofluorescence intensity (TDF [3]) of the same compound?
**A.** 100 (inactive)

**Q.** And the H1.0 immunofluorescence intensity (HCC1569 [4])?
**A.** 99.1 (inactive)

**Q.** Which results are given for CC(C)c1cccc(C(C)C)c1O [Propofol]?
**A.** cell number (HCC1569 [1]): 99.2 ± 2.9; cell number (TDF [2]): 93.1 ± 16; H1.0 immunofluorescence intensity (TDF [3]): 93.7 (inactive); H1.0 immunofluorescence intensity (HCC1569 [4]): 95.8 (inactive)

**Q.** For N#CC(C#N)=Cc1ccc(O)c(O)c1 [Tyrphostin 23], which cell number (HCC1569 [1]) is on record?
**A.** 92.8

**Q.** What about the cell number (TDF [2]) of the same compound?
**A.** 93.1

**Q.** And the H1.0 immunofluorescence intensity (TDF [3])?
**A.** 94.4 (inactive)

**Q.** What about the H1.0 immunofluorescence intensity (HCC1569 [4]) of the same compound?
**A.** 102 (inactive)

**Q.** N[C@@](CF)(Cc1cnc[nH]1)C(=O)O [MK-453 hydrochloride] was tested. Which cell number (HCC1569 [1]) did it give?
**A.** 101

**Q.** And the cell number (TDF [2])?
**A.** 103

**Q.** What about the H1.0 immunofluorescence intensity (TDF [3]) of the same compound?
**A.** 100 (inactive)

**Q.** What about the H1.0 immunofluorescence intensity (HCC1569 [4]) of the same compound?
**A.** 91.5 (inactive)

**Q.** For COc1cc(C2c3cc4c(cc3C(O)C3COC(=O)C23)OCO4)cc(OC)c1O (centres undefined) [4'-Demethylpipodophyllotoxin], which cell number (HCC1569 [1]) is on record?
**A.** 59.6

**Q.** What about the cell number (TDF [2]) of the same compound?
**A.** 12.7

**Q.** And the H1.0 immunofluorescence intensity (TDF [3])?
**A.** 157 (active)

**Q.** What about the H1.0 immunofluorescence intensity (HCC1569 [4]) of the same compound?
**A.** 132 (inactive)

**Q.** How did the cell number (HCC1569 [1]) turn out when C=CCN1CCC23c4c5ccc(O)c4OC2C(=NNC(=O)c2ccccc2)CCC3(O)C1C5 (centres undefined) [Naloxone benzoylhydrazone] was run?
**A.** 99.7

**Q.** And the cell number (TDF [2])?
**A.** 118

**Q.** What about the H1.0 immunofluorescence intensity (TDF [3]) of the same compound?
**A.** 101 (inactive)

**Q.** And the H1.0 immunofluorescence intensity (HCC1569 [4])?
**A.** 93.3 (inactive)

**Q.** Which cell number (HCC1569 [1]) does the source give for COc1ccc2c3c1OC1C(=O)CCC4(O)C(C2)N(CC2CC2)CCC314.Cl (single isomer, unassigned; (-)) [(-)-3-Methoxynaltrexone hydrochloride] here?
**A.** 104

**Q.** And the cell number (TDF [2])?
**A.** 109

**Q.** And the H1.0 immunofluorescence intensity (TDF [3])?
**A.** 88.4 (inactive)

**Q.** What about the H1.0 immunofluorescence intensity (HCC1569 [4]) of the same compound?
**A.** 86.7 (inactive)

**Q.** How did the cell number (HCC1569 [1]) turn out when CC1=NN=C(c2ccc(N)cc2)c2cc3c(cc2C1)OCO3.Cl was run?
**A.** 97.4

**Q.** What about the cell number (TDF [2]) of the same compound?
**A.** 95.2

**Q.** What about the H1.0 immunofluorescence intensity (TDF [3]) of the same compound?
**A.** 106 (inactive)

**Q.** What about the H1.0 immunofluorescence intensity (HCC1569 [4]) of the same compound?
**A.** 104 (inactive)

**Q.** Which results are given for COc1ccc2c(c1OC)C(=O)OC2C1c2cc3c(cc2CCN1C)OCO3 (centres undefined)?
**A.** cell number (HCC1569 [1]): 107; cell number (TDF [2]): 97.5; H1.0 immunofluorescence intensity (TDF [3]): 90.5 (inactive); H1.0 immunofluorescence intensity (HCC1569 [4]): 95.3 (inactive)

**Q.** For CP(=O)(O)CCCN.Cl, which cell number (HCC1569 [1]) is on record?
**A.** 102

**Q.** What about the cell number (TDF [2]) of the same compound?
**A.** 98.3

**Q.** And the H1.0 immunofluorescence intensity (TDF [3])?
**A.** 92.5 (inactive)

**Q.** What about the H1.0 immunofluorescence intensity (HCC1569 [4]) of the same compound?
**A.** 107 (inactive)

**Q.** For CCCN(CCC)C(=O)Cc1c(-c2ccc(Cl)cc2)nc2ccc(Cl)cn12, which cell number (HCC1569 [1]) is on record?
**A.** 87.6

**Q.** And the cell number (TDF [2])?
**A.** 93.7

**Q.** And the H1.0 immunofluorescence intensity (TDF [3])?
**A.** 100 (inactive)

**Q.** What about the H1.0 immunofluorescence intensity (HCC1569 [4]) of the same compound?
**A.** 115 (inactive)

**Q.** Clc1cnc(Oc2ccc(Oc3ncc(Cl)cc3Cl)cc2)c(Cl)c1 was tested. Which cell number (HCC1569 [1]) did it give?
**A.** 100

**Q.** And the cell number (TDF [2])?
**A.** 109

**Q.** And the H1.0 immunofluorescence intensity (TDF [3])?
**A.** 97.1 (inactive)

**Q.** What about the H1.0 immunofluorescence intensity (HCC1569 [4]) of the same compound?
**A.** 99.2 (inactive)

**Q.** How did the cell number (HCC1569 [1]) turn out when O=C(O)C=CC(=O)O.O=[N+]([O-])c1ccc2nc(N3CCNCC3)ccc2c1 [Quipazine, 6-nitro-, maleate] was run?
**A.** 96.6

**Q.** And the cell number (TDF [2])?
**A.** 95.5

**Q.** And the H1.0 immunofluorescence intensity (TDF [3])?
**A.** 95.2 (inactive)

**Q.** What about the H1.0 immunofluorescence intensity (HCC1569 [4]) of the same compound?
**A.** 107 (inactive)

**Q.** For CCCC(=O)OC1C(C)C2(O)C(C=C(CO)CC3(O)C(=O)C(C)=CC32)C2C(C)(C)C12OC(=O)CCC (centres undefined) [Phorbol 12,13-dibutyrate], which cell number (HCC1569 [1]) is on record?
**A.** 89.5

**Q.** And the cell number (TDF [2])?
**A.** 74.2

**Q.** And the H1.0 immunofluorescence intensity (TDF [3])?
**A.** 123 (active)

**Q.** What about the H1.0 immunofluorescence intensity (HCC1569 [4]) of the same compound?
**A.** 157 (active)

**Q.** Which results are given for Cl.Cl.NNCc1cccc(O)c1 [3-Hydroxybenzylhydrazine dihydrochloride]?
**A.** cell number (HCC1569 [1]): 46.1; cell number (TDF [2]): 48.9; H1.0 immunofluorescence intensity (TDF [3]): 117 (inactive); H1.0 immunofluorescence intensity (HCC1569 [4]): 104 (inactive)

**Q.** Which results are given for CC(O)C(C)OC(=O)C1CC2c3cccc4c3c(cn4C(C)C)CC2N(C)C1.O=C(O)C=CC(=O)O (centres undefined) [LY-53,857 maleate]?
**A.** cell number (HCC1569 [1]): 107; cell number (TDF [2]): 107; H1.0 immunofluorescence intensity (TDF [3]): 96.5 (inactive); H1.0 immunofluorescence intensity (HCC1569 [4]): 90.5 (inactive)

**Q.** With CC1=C2CC3C(CC=C4CC(O)CCC43C)C2CCC12OC1CC(C)CNC1C2C (centres undefined) [Cyclopamine] as the compound, how does the cell number (HCC1569 [1]) read?
**A.** 104

**Q.** What about the cell number (TDF [2]) of the same compound?
**A.** 107

**Q.** What about the H1.0 immunofluorescence intensity (TDF [3]) of the same compound?
**A.** 94.9 (inactive)

**Q.** And the H1.0 immunofluorescence intensity (HCC1569 [4])?
**A.** 92 (inactive)
